Screens: PubChem BioAssay, National Center for Advancing Translational Sciences (NCATS)
This is one part of a sample in which hits are shown more often than they occur.
Shiga inhibitor: Shiga toxin inhibition. Vero cells, Shiga toxin protein synthesis inhibition reporter. inhibition, % at 38.7 µM. 290,000 tested, 9.2% active; in the data active means inhibition mostly above about 28%, no sharp cut-off; inactive means mostly below about 43%; further: 0% is about no effect
AmpC inh no detg: AmpC beta-lactamase inhibition without detergent; P00811; AmpC nitrocefin hydrolysis, absorbance 480 nm, 0.0001% Triton; AID 485341; Potency, µM (top dose mostly 57.1 µM), for the others: at the top dose activity change, negative = inhibition, actives largely listed as inhibitors; 330,000 tested, 0.52% active;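 further: potency means the concentration at half of the fitted maximal effect; plate controls were no compound for no effect and no enzyme for full effect; nearly all actives have a fitted effect of over 20% in size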
Target sequence (P00811 whole entry, looked up): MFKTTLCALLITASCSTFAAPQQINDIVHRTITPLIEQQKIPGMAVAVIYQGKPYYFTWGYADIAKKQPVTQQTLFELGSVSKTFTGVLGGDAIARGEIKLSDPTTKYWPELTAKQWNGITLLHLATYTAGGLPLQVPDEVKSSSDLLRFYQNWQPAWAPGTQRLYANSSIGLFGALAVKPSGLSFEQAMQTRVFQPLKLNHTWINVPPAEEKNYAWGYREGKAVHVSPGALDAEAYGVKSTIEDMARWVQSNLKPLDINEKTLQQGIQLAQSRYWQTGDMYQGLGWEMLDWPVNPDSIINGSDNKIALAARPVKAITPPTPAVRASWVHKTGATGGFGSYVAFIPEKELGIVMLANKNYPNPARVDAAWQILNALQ
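20 mM phosphate pH 7.0 + 0.01% (detergent screen) or 0.0001% Triton X-100; 5.3 nM AmpC reagent; cpd preinc 15 min RT; nitrocefin (800 uM stock) to start; A480 q20 s × 4 min; Activity was normalised to no-enzyme and no-compound control wells.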
NS1 function inh: blocks influenza NS1 protein function. Potency, µM (highest dose often 46.1 µM), for inactives: at the highest dose activity, positive = more growth. 270,000 tested, 0.4% active; calls by dose curve; further: potency means the concentration at half of the fitted maximal effect; actives are rising curves; nearly all actives have a fitted effect of over 50% in size
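A cell-based growth assay was used: compounds that relieve NS1-induced slow growth of budding yeast raise OD600. Assay medium was yeast nitrogen base with ammonium sulphate and -URA supplement, pH 6.0, with 2% galactose.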
Cycloheximide cs: counter-screen for Shiga toxin inhibitors: cycloheximide protein synthesis inhibition. AID 2314. 300,000 tested, 12% active. cell reporter, cycloheximide protein synthesis inhibition counterscreen. max response, %; in the data active means max response mostly above about 13%, no sharp cut-off; inactive means mostly below about 14%; further: read at 38.3 µM for the half of the compounds with a filed dose; 0% is about no effect
AmpC detergent: blocks E. coli AmpC beta-lactamase in detergent assay; AID 485294; Potency, µM (titrated, usually from 114 µM), for inactives: top-dose activity change, negative = inhibition, hits mostly inhibitors; P00811; AmpC hydrolysis of nitrocefin, absorbance 480 nm, 0.01% Triton; 370,000 tested, 0.041% active;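 further: potency means the concentration at half of the fitted maximal effect; 0% = no-compound wells and -100% = no-enzyme wells; nearly all actives have a fitted effect of over 25% in size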
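AmpC (5.3 nM in the dispensed reagent) in 20 mM phosphate pH 7.0 with 0.01% (detergent screen) or 0.0001% Triton X-100 was preincubated with compounds for 15 min at room temperature. Nitrocefin was then added from an 800 uM solution, and hydrolysis was followed at 480 nm.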
* = called active by the depositor; ? = inconclusive; · = no result shown; + = active, no number. Unless noted, the call rests on the fitted dose curve; in most records, active means well fitted curve in the direction sought with a large enough effect; inconclusive means small, poorly fitted or top-dose-only effect, or another doubt; inactive means no such curve, though single readings can be large; an effect the other way counts as inactive or inconclusive.

SMILES	Shiga inhibitor	AmpC inh no detg	NS1 function inh	Cycloheximide cs	AmpC detergent
COc1ccc(S(=O)(=O)N2CCOCC2)cc1C(=O)NCC(c1ccco1)N1CCCC1 (stereo not given)	·	-10%	·	·	0%
CC1=C(c2ccc(C)c(C)c2)S(=O)(=O)N=C1N1CCC(C(=O)NCCc2ccc(Cl)cc2)CC1	·	·	·	·	18%
C/C(=N\Nc1cc(Cl)nc(C)n1)c1ccccc1	46*	14%	-1%	28*	-2%
CCc1nn2c(-c3ccccc3OC)ccnc2c1-c1ccccc1	·	·	·	·	2%
CC(=O)N1N=C(c2cccc(Cl)c2)OC1c1ccc(C(C)C)cc1 (stereo not given)	31	-4%	-1%	23*	-13%
COc1ccc(-c2nnc(-c3cc4c(ccc5ccccc54)oc3=O)o2)cc1	-6	-47%	-4%	1	0%
CS(=O)(=O)N1CCN(c2ccnc3cc(Cl)ccc23)CC1	-7	-5%	·	-5	-7%
COc1ccc(CC(=O)Nc2cccc(-c3cn4ccccc4n3)c2)cc1	+	?	-52%	46*	?
COc1ccc(S(=O)(=O)N(CC(=O)Nc2cccnc2)c2ccc(C)cc2)cc1OC	·	·	·	·	11%
COC(=O)c1sc(-c2cccs2)cc1N	47*	-25%	-3%	40*	7%
O=C(NC1CCCCC1)C(=O)c1c(-c2ccccc2)[nH]c2ccccc12	-13	13µM*	27%	-6	-10%
Cc1ccc(-n2c(=O)c3c4c(sc3n(Cc3ccccc3C)c2=O)CCC4)cc1C	·	·	·	·	-1%
O=C(CN1CCOCC1)Nc1cccc(Br)c1	-12	-19%	-2%	-1	2%
Cc1ccccc1OCCCC(=O)Nc1nccs1	-8	-26%	-17%	-1	-8%
Cc1csc(NC(=O)CSc2nncs2)n1	·	-13%	·	·	-12%
O=C(Nc1nc(-c2ccccc2)cs1)c1ccc(=O)[nH]c1	67*	-23%	·	24*	-19%
Cc1cccc(-n2c(=O)c3c(c4cc(C)ccc4n3C)n(CC(=O)N3CCCC3)c2=O)c1	·	·	·	·	-10%
O=C(CSc1ccccc1C(=O)O)NCC1CCCCC1	17	-13%	·	2	-2%
CC1CC1C(=O)Nc1nc(-c2ccccc2)cs1 (stereo not given)	84*	-30%	-113%	39*	-9%
C/C(=N\NC(=O)C1CC1)c1cccc(NC(=O)c2cccc(Cl)c2)c1	3	-10%	4%	-3	-1%
O=C(CSC1=NCCS1)N1CCN(c2ccccc2)CC1	38*	6%	24%	26*	?
CCN(C(=O)c1ccco1)c1nnc(-c2cccnc2)s1	75*	65%	-21%	34*	-4%
CCCNc1ncnc2nc[nH]c12	-3	-93%	-36%	-4	-17%
CCOC(=O)c1ccc(NC(=O)Cn2ncc(Cl)c(Cl)c2=O)cc1	-18	-59%	-16%	-8	-2%
O=C1/C(=C\c2ccco2)SC(=S)N1C1CCCCC1	·	-57%	20%	-4	?
SMILES	Shiga inhibitor	AmpC inh no detg	NS1 function inh	Cycloheximide cs	AmpC detergent
COc1ccccc1C(=O)COC(=O)/C=C/c1ccccc1	100*	10%	-35%	53*	6%
Cc1nnc2ccc(-c3ccc(NC(=O)c4ccco4)cc3)nn12	71	-19%	·	14*	4%
Cc1ccc(NC(=O)c2ccc(C(C)(C)C)cc2)cc1-n1cnnn1	-6	-12%	-2%	-4	-3%
CCOC(=O)Cn1cc(/C=C(/C#N)C(=O)NC(C)C)c2ccccc21	6	12%	-7%	3	7%
Cc1cc2oc(=O)cc(Cn3ncc(Cl)c(Cl)c3=O)c2cc1Cl	8	-42%	-2%	-2	-5%
Clc1ccccc1-c1nc(-c2ccncc2)no1	97*	3%	-13%	26*	?
CN1CCN(C(=O)/C=C/c2c(F)cccc2Cl)CC1	11	-27%	3%	19*	?
Cc1nnc(SCC(=O)NC(=O)Nc2ccc3c(c2)OCCO3)s1	45*	-16%	·	30*	1%
Cn1cnnc1SCC(=O)Nc1ccc2nc(SCc3ccccc3F)sc2c1	165*	152%	0%	50*	4%
COC(=O)c1nc(NC(=S)NC(=O)c2cccs2)sc1C	51*	-49%	-6%	23*	-3%
CCOC(=O)Cn1c(-c2cccnc2Cl)nc2cc(Cl)c(Cl)cc21	-2	-3%	5%	-3	-12%
CC#CC(=O)N1CCCC(Cc2cccc(OC)c2)(C(=O)OCC)C1 (stereo not given)	33*	24%	-14%	43*	?
Cc1sc2c(c1C)CN(C1CC(C)(C)NC(C)(C)C1)CN2C(=O)c1ccco1	44*	47%	-8%	23*	1%
Cc1ccc(S(=O)(=O)NN2C(=O)c3ccccc3NC2c2ccccc2)cc1 (stereo not given)	98*	-23%	·	24*	1%
O=C(/C=C/c1ccc(F)cc1)N1CCCc2ccccc21	43*	0%	·	38	-2%
C/C(Cc1ccccc1)=N\NC(=O)c1ccccn1	89*	-16%	-13%	53*	?
C/C(=N\NC(=O)c1cc(O)ccc1O)c1cccc(NC(=O)c2cccc(Cl)c2)c1	71*	-39%	-24%	41*	2%
COc1ccc(C(=O)OCC(=O)NC2CCCCCC2)c(OC)c1	·	1%	·	·	-18%
NS(=O)(=O)c1ccc(NC(=O)CCC(=O)c2ccc(Cl)s2)cc1	-16	-21%	7%	-3	-9%
COc1ccc(C2=NN(C(=O)CCC(=O)O)C(c3ccccc3F)C2)cc1 (stereo not given)	-9	-29%	9%	1	?
Cc1ccccc1NC(=O)Cn1nnc(C(=O)NCc2cccs2)c1N	·	·	·	·	2%
CC(NC(=O)CNC(=O)OCc1ccccc1)C(=O)N1CC(O)CC1C(=O)OCc1ccccc1 (stereo not given)	15	?	-5%	-4	3%
COc1cc(OC)cc(C(=O)NCCn2ccc3ccccc32)c1	-3	-12%	-63%	10	-12%
Cc1c2cnn(CC(=O)N3CCC4(CC3)OCCO4)c(=O)c2c(C)n1Cc1ccccc1Cl	14	30%	15%	14*	-1%
CC(=O)N1CCN(C(=O)c2ccc3oc(CCCc4ccccc4)nc3c2)CC1	16	89%	-5%	35*	0%
SMILES	Shiga inhibitor	AmpC inh no detg	NS1 function inh	Cycloheximide cs	AmpC detergent
COc1cc(/C=N/Nc2cc(C)nc(N)n2)ccc1O	36*	-30%	8%	13	2%
Cc1cccc(C(=O)O/N=C(\N)c2ccccn2)c1	-6	-13%	-35%	-6	-3%
C=CCOc1ccc(CNCc2cccnc2)cc1	15	-18%	10%	8.5*	-12%
Cc1ncsc1C(=O)Nc1nc2c(s1)CCCC2	106*	-2%	-16%	62*	-19%
Cc1ccc(-n2c(SCC(=O)NCc3ccco3)nc3c(sc4ccccc43)c2=O)cc1	119*	-31%	1%	53*	5%
COC(c1ccccc1)c1nnc(CCC(=O)NCCCc2ccccc2)o1 (stereo not given)	23	81%	-2%	17*	-3%
